Compounds with a hit are over-represented: about 11% of the library has one in this group of screens.
HPGD inh: inhibitors of human 15-hydroxyprostaglandin dehydrogenase (HPGD); P15428; purified HPGD, NADH fluorescence kinetic, PGE2 substrate; Potency, µM, without a hit: top-dose activity change, negative = inhibition, actives largely listed as inhibitors; 4.3% of 150,000 active; further: potency means the concentration at half of the fitted maximal effect
Target sequence (P15428 whole entry, looked up): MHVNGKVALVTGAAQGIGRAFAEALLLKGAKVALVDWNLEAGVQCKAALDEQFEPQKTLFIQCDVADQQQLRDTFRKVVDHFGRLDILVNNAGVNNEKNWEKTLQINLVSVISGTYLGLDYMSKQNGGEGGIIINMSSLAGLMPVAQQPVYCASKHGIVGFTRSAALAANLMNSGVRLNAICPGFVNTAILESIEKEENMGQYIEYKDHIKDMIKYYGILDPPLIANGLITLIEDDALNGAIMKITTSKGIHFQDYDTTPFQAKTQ
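20 nM HPGD preincubated 15 min at room temperature with compound in 50 mM Tris-HCl pH 8, 0.01% Tween 20. Started with 1 mM NAD+ and 30 uM prostaglandin E2; NADH fluorescence (360/450 nm) read 5 times over 30-s intervals, last minus first.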
IMPase inh: membrane-permeable compound that blocks inositol monophosphatase | CHO-M1 cells, IP1 accumulation, HTRF TR-FRET ratio | inhibition (IP1 accumulation), % at 46.1 µM | AID 901 | 120,000 tested, under 10 active; active means well fitted curve in the direction sought with a large enough effect in the signal ratio, not every such curve was filed as active; inconclusive means small, poorly fitted or top-dose-only effect, or a change in a side signal; inactive means no such curve, though single readings can be large or run the other way; the % refers to the signal ratio;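 further: cells stimulated with carbachol in lithium chloride buffer; plate controls were DMSO basal wells for no effect and reference inhibitor wells for full effect; higher means more IMPase inhibition seen as more IP1 and lower FRET ratio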
Target sequence (P97697 whole entry, looked up): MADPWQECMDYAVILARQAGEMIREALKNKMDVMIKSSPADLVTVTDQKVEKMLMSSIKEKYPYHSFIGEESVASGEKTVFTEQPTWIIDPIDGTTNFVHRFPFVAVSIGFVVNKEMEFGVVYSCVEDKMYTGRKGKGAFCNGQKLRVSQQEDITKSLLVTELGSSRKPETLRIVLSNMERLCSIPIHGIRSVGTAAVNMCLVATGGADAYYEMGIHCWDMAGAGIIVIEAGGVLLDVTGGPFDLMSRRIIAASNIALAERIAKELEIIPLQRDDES
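In this qHTS, compounds (final up to 46 uM) act on CHO-M1 cells that are then activated through the M1 receptor with carbachol, in pH 7.4 buffer containing 50 mM LiCl, for 30 min. IP1 accumulation is quantified by the IP-One immunoassay.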
ALDH1A1 block: blocks purified human ALDH1A1 activity. 7.3% of 220,000 active. Potency, µM (top dose mostly 75.3 µM), for inactives: at the highest dose activity, negative = inhibition, actives largely listed as inhibitors. Purified ALDH1A1, NADH fluorescence, propionaldehyde substrate. AID 1030. P00352;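 further: potency means the concentration at half of the fitted maximal effect; plate controls were no enzyme wells and a reference inhibitor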
12-hLO inh: 12-hLO (ALOX12) enzyme inhibition; P18054; 0.12% of 150,000 active; AID 1452; Potency, µM (doses to about 57.1 µM), without a hit: top-dose activity change, negative = inhibition, hits mostly inhibitors; purified 12-hLO, xylenol orange hydroperoxide absorbance; active means well fitted curve in the direction sought with a large enough effect; inconclusive means small, poorly fitted or top-dose-only effect, or another doubt; inactive means no such curve, though single readings can be large; an effect the other way counts as inactive or inconclusive; further: potency means the concentration at half of the fitted maximal effect; nearly all actives have a fitted effect of over 55% in size
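Purified human 12hLO (150 nM final) was preincubated with compounds for 15 min at room temperature in 25 mM Hepes pH 7.0, 0.01% Triton X-100, then reacted with 40 uM arachidonic acid for 30 min. Hydroperoxide was detected with ferrous iron/xylenol orange.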
PNC inhibitor: blocks assembly of the perinucleolar compartment; PC3M PTB-GFP, PNC prevalence imaging, 16 h; stronger effect = lower value; activity change (PNC), negative = inhibition, % at 10 µM; 3.1% of 140,000 active;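 active means readout at or below -70, meaning at least 70% loss of cells showing the perinucleolar compartment, a nuclear body marking cancer cells; inconclusive means readout between -30 and a set limit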;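 further: plate controls were DMSO wells for no effect and camptothecin positive control wells for full effect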
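Read-out is percentage of cells bearing a perinucleolar compartment, from automated 20x imaging of fixed, Hoechst-stained PC3M PTB-GFP cells. Cells were seeded 4 h, then exposed 16 h to compound (23 nl of library stock) in duplicate plates.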
IMPase Li cell: membrane-permeable IMPase blocker, potentiated with lithium; CHO-M1 cells, IP1 TR-FRET (IP-One), carbachol + lithium; AID 1457; 0.35% of 210,000 active; Potency, µM (highest dose often 59.4 µM), inactives show at the top dose activity, negative = IMPase inhibition, usual class: inhibitors; active means well fitted curve in the direction sought with a large enough effect; inconclusive means small, poorly fitted or top-dose-only effect, or another doubt; inactive means no such curve, though single readings can be large; an effect the other way counts as inactive or inconclusive;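 further: IP1 builds up when IMPase is blocked and the TR-FRET signal falls; potency means the concentration at half of the fitted maximal effect; plate controls were basal vehicle for no effect and high inhibitor control for full effect; nearly all actives have a fitted effect of over 50% in size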
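Concentration–response in CHO-M1 cells, lithium-potentiated; 30 min at 37C. IP1 detected by competitive TR-FRET after 10 min lysis at RT. Hill-fitted AC50.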
The depositor's hits bear a star; ? = inconclusive; . = no result given; [ ] = another dose, or the depositor's remark. Unless noted, the call rests on the fitted dose curve; in most records, active means well fitted inhibition curve with a large enough effect (not every such curve was filed as active); inconclusive means small, poorly fitted or top-dose-only effect, or another doubt; inactive means no such curve, though single readings can be large or run the other way. Unless noted, on the % scale 0 is the no-effect control and ±100 the full control effect.

SMILES	HPGD inh	IMPase inh	ALDH1A1 block	12-hLO inh	PNC inhibitor	IMPase Li cell
CN(C(=O)CSCC(=O)O)C1CCCCC1	-10%	-4	2µM*	1%	?	-7%
CCSc1nc2ccccc2[nH]1	-13%	6	0%	4%	?	44%[38.3 µM]
Cc1onc(-c2ccccc2)c1CNS(=O)(=O)c1ccccc1[N+](=O)[O-]	.	.	13µM*	.	.	.
O=C(NCc1ccccn1)Nc1cccc(NC(=O)NCc2ccccn2)c1	1%	8	2%	-5%	9	14%[38.3 µM]
O=C(NC1CCCc2ccccc21)c1cc(S(=O)(=O)N2CCOCC2)ccc1F (stereo not given)	.	.	?	.	.	13%
CCCCn1c(SCC(=O)Nc2ccccc2C(F)(F)F)nc2ccsc2c1=O	-15%	11	28µM*	-1%	?	?
O=C(CSC1CCCCC1)Nc1ccccc1Br	18µM*	.	1%	0%	?	5%
Cc1ccccc1-c1nc2c3c(-c4ccccc4)c(-c4ccccc4)oc3ncn2n1	.	6	.	.	.	.
CC[C@H]1OC(=O)[C@H](C)[C@@H](O[C@H]2C[C@@](C)(OC)[C@@H](O)[C@H](C)O2)[C@H](C)[C@@H](O[C@@H]2O[C@H](C)C[C@H](N(C)C)[C@H]2O)[C@](C)(O)C[C@@H](C)CN(C)[C@H](C)[C@@H](O)[C@]1(C)O	-7%	.	11%	-1%	.	22%
CCCNC(=O)NC(=O)COC(=O)CNS(=O)(=O)/C=C/c1ccccc1	.	.	7%	.	.	1%
Cn1nnnc1SCC(=O)c1ccc2c(c1)OCCO2	.	.	?	.	.	5%
CCOC(=O)Cc1csc(-n2sc3ccccc3c2=O)n1	1.4µM*	?	3.5µM*	4.5µM*	8	7.9µM*
COc1ccc2nc(SCC(=O)N3CC(=O)Nc4ccccc43)c(C#N)cc2c1	?	-8	-15%	5%	?	31%[38.3 µM]
CCOC(=O)Cn1c(=O)cc(C)c2cccc(C)c21	.	.	1%	.	.	13%
Cc1ccc(Cn2c(SCc3cccnc3)nc3c2c(=O)n(C)c(=O)n3C)cc1	8%	-8	2%	0%	-5	15%[38.3 µM]
CCOC(=O)N1CCN(C(=O)CSCc2nc(-c3ccccc3F)oc2C)CC1	-19%	5	22µM*	10%	39	11%[38.3 µM]
O=[N+]([O-])c1cc(S(=O)(=O)Nc2cccc(C(F)(F)F)c2)ccc1-n1nnc2ccccc21	32µM*	3	?	-11%	3	41%[38.3 µM]
CCOC(=O)c1c(C)n(-c2ccccc2)c2ccc(OC(=O)c3ccc(OCC)c(OCC)c3)cc12	.	-5	.	.	.	.
O=C(Cc1cccs1)NCc1ccc2c(c1)OCO2	16µM*	6	9%	0%	?	22%[38.3 µM]
N=c1c(C(=O)NCC2CCCO2)cc2c(=O)n3ccccc3nc2n1CCCO (stereo not given)	.	-29	.	.	.	.
Cc1nc(NC(=O)CSc2nc3cccnc3n2C2CCCCC2)sc1C	-12%	-5	-3%	0%	-125*	-29%[38.3 µM]
COc1ccc(Nc2nc3c([nH]2)c(=O)[nH]c(=O)n3C)cc1	.	.	2%	.	.	16%
O=C(OCc1ccccc1)c1cn(-c2ccccc2)nc1-c1ccncc1	?	11	20µM*	-4%	-2	34%[38.3 µM]
CCOc1ccc(NC(=O)CSc2nnc(-c3ccccc3Cl)n2Cc2ccco2)cc1	.	16	14µM*	-11%	8	.
CC(C)(C)c1ccc(C(=O)NC(=S)NCC2CCCO2)cc1 (stereo not given)	.	-3	?	?	-19	.
SMILES	HPGD inh	IMPase inh	ALDH1A1 block	12-hLO inh	PNC inhibitor	IMPase Li cell
CCOC(=O)c1[nH]nc(-c2cc(CC)c(O)cc2O)c1-c1cscn1	-8%	0	8.9µM*	-19%	-17	32%[38.3 µM]
Cc1cc(C)cc(Oc2coc3c(CN4CCN(C)CC4)c(O)ccc3c2=O)c1	.	-8	.	.	.	.
O=C(c1cc(C(F)(F)F)cc(C(F)(F)F)c1)N1CCC2(CCCN(c3ccncc3)C2)CC1	-16%	.	16%	3%	.	20%
Nc1ccc(Nc2ccccc2)c(Cl)c1	-18%	8	14µM*	-9%	-23	-4%[38.3 µM]
CNC(=O)[C@@H](Cc1ccccc1)N(C)C(=O)[C@@H](Cc1ccc2ccccc2c1)N(C)C(=O)/C=C/CC(C)(C)N	-2%	.	-3%	-1%	.	7%
CC(=O)c1ccc(NC(=O)CSc2nnc(-c3ccco3)c(-c3ccco3)n2)cc1	.	.	1.4µM*	.	.	21%
CCOCCOC(=O)c1[nH]c2c(c1C)C(=O)CC(c1ccc(N(C)C)cc1)C2 (stereo not given)	-12%	11	13µM*	-4%	-25	35%[38.3 µM]
CCCc1nnc(NC(=O)c2c(O)c3c([nH]c2=O)CCCC3)s1	-11%	-2	9%	0%	-114*	-12%[38.3 µM]
CCCOc1ccc(C(=O)C(c2ccccc2)N2CCOCC2)cc1 (stereo not given)	?	7	13µM*	-5%	-6	13%[38.3 µM]
NC([N-]/N=C/c1ccccn1)=[S]=[Fe].O=S(=O)(O)O	.	.	.	1%[11.4 µM]	.	.
COC(=O)C(CCSC)NC(=O)c1cc2c(n(-c3ccccc3)c1=O)CC(C)(C)CC2=O (stereo not given)	-7%	4	28µM*	0%	18	-3%
Cc1c(Cl)ccc2c(C(=O)NC(C)c3ccncc3)cc(-c3ccncc3)nc12 (stereo not given)	.	.	1.1µM*	.	.	22%
O=C(/C=C/c1ccc(S(=O)(=O)N2CCOCC2)cc1)NCc1ccc(Cl)cc1	-7%	.	12%	2%	32	10%
COC(=O)N1CCC2(CC1)CN(c1ccncc1)C2	-10%	.	9%	2%	.	13%
C=CCNC(=O)c1ccc(C2SCC(=O)N2Cc2ccco2)cc1 (stereo not given)	.	.	?	.	.	18%
COc1ccc(N=N/C(=C\O)C(=O)c2cccs2)cc1	.	.	14µM*	.	.	24%
CCN(C(=O)COC(=O)/C=C/c1ccc(S(=O)(=O)N2CCc3ccccc32)cc1)C1CCS(=O)(=O)C1 (stereo not given)	.	.	5µM*	.	.	15%
O=C(NCc1ccc(F)cc1)c1ccc(CS(=O)(=O)Cc2ccccc2F)o1	-20%	5	13µM*	5%	70	14%[38.3 µM]
CCCC[P+](CCCC)(CCCC)Cc1ccc(NC(=O)[C@@H](Cc2ccc3ccccc3c2)NC(=NC2CCCCC2)NC2CCCCC2)cc1	-9%	16	-1%	-14%	.	45%
Cc1cc(-c2nc3ncccc3o2)ccc1NC(=O)COc1cc(C)c(Cl)c(C)c1	.	1	.	.	.	.
CSCSC1=C(C#N)C(c2ccc(Cl)cc2)C(C(C)=O)=C(C)N1 (stereo not given)	32µM*	6	8.9µM*	-14%	-23	26%
COc1cc(/C=C(\C#N)C(=O)NCC2CCCO2)ccc1OCC(N)=O (stereo not given)	.	.	-7%	.	.	9%
CCOc1ccc(Cn2c3ccc(OC)cc3c3nc4ccccc4nc32)cc1	-15%	.	5%	-1%	-89*	6%
O=C(N=NC(=O)c1ccc2c(O)n(C3CCCCC3)c(O)c2c1)c1cccnc1	-17%	5	2.2µM*	1%	56	-8%[38.3 µM]
